Source: PubChem BioAssay
Tb PFK inh = T. brucei PFK enzyme inhibition; O15648; actives 0.17% (n = 330,000); T. brucei PFK, ADP-Glo luminescence; Potency, µM (top dose mostly 57.5 µM), most hits filed as inhibitors; further: nearly all actives have a fitted effect of over 60% in size
Target sequence (O15648 whole entry, looked up): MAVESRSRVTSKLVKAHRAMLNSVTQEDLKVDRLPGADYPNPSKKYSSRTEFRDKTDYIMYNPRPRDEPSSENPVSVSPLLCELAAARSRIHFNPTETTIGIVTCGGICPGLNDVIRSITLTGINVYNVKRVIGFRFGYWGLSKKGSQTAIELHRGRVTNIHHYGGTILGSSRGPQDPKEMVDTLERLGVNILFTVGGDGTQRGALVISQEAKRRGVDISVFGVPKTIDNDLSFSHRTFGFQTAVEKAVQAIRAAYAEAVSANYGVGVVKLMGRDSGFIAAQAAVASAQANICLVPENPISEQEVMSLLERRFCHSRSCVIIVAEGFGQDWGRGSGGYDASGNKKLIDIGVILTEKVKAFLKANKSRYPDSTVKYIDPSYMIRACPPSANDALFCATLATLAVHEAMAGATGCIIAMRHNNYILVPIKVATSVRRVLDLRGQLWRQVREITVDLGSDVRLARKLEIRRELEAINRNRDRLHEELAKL
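In TEA buffer at pH 8.0 with 5 mM MgCl2, enzyme (1.25 nM) converted F6P (0.5 mM) and ATP (0.1 mM) for 45 min at room temperature. ADP product was read by luciferase luminescence.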
PKM2 act = activators of human pyruvate kinase M2. P14618. purified PKM2, Kinase-Glo ATP luminescence, activation; response scale: 0% is enzyme alone, no compound. Potency, µM (top dose mostly 57.5 µM), hits mostly activators. actives 0.34% (n = 260,000); further: nearly all actives have a fitted effect of over 55% in size
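hPK-M2, >95% pure; 0.1 mM ADP / 0.5 mM PEP final; imidazole pH7.2 buffer w/ 7 mM MgCl2, 50 mM KCl; 1 h RT; Kinase-Glo lum. Intermediate enzyme activity for dual inhibitor/activator qHTS.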
Rango complex inh = Rango-importin beta binding inhibition | Potency, µM (doses to about 92.2 µM) | Rango CFP/YFP FRET sensor + importin beta, 45 min | AID 540263 | actives 0.031% (n = 340,000) | Q14974; calls by dose curve; further: nearly all actives have a fitted effect of over 15% in size
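FRET biosensor (snurportin 1 IBB flanked by EYFP and cerulean), 50 nM, with compound 5 min, then 0.125 microM importin beta in PBS, 1 mM DTT, 0.02% Tween-20, 0.1% BSA. CFP/YFP ratio read after 45 min at room temperature; pre-read flags interference.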
Tb PGK inh = inhibitors of T. brucei phosphoglycerate kinase | P07378 | PGK/GAPDH coupled, Kinase-Glo luminescence, 60 min | Potency, µM (doses to about 57.5 µM), most hits filed as inhibitors | actives 0.043% (n = 380,000); further: nearly all actives have a fitted effect of over 60% in size
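Recombinant glycosomal PGK reaction used 1,3-bisphosphoglycerate generated in-well by GAPDH (100nM final) in 100mM TEA pH 7.6, 5mM MgCl2, 0.01% Tween-20. After 60 minutes at room temperature, ATP was read by Kinase-Glo Plus luminescence end-point.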
Rango release inh = inhibition of RanGTP-driven Rango-importin beta dissociation. actives 0.071% (n = 340,000). Potency, µM (highest dose often 46.1 µM). O95149+P62826. Biochemical FRET Rango-importin beta, RanGTP-induced dissociation. AID 540253; calls by dose curve; further: nearly all actives have a fitted effect of over 45% in size
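Compounds sat 5 min at room temperature with 0.1 uM Rango biosensor plus 0.25 uM importin beta, then FRET pre-read. RanGTP-RCC1 (0.6 uM Ran, 2mM GTP, 0.2 uM RCC1) added for 45 min, and the CFP/YFP post-read measured blocked complex dissociation.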
ELG1 repair inh = inhibitors of ELG1-dependent DNA repair in HEK293T cells | HEK293T ELG1-luciferase reporter, luminescence, 16 h; DNA damage induced by 5-fluorouridine | Potency, µM (top dose mostly 46.1 µM), usual class: inhibitors | actives 2.3% (n = 330,000) | AID 504467; further: nearly all actives have a fitted effect of over 55% in size
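Step one: seed 2,000 cells per well. Step two: pin-transfer compound or DMSO alongside 5-fluorouridine. Step three: incubate 16 hr, 37 °C, 5% CO2. Step four: add ONE-Glo, wait 30 min, read luminescence.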
Large screens that a line does not name were inactive. In the library only some 2.4% were active in any assay of this set; here they are far more common. Unless noted, the call rests on the fitted dose curve; in most records, active means well fitted curve in the direction sought with a large enough effect; inconclusive means small, poorly fitted or top-dose-only effect, or another doubt; inactive means no such curve, though single readings can be large; an effect the other way counts as inactive or inconclusive.

CCOC(=O)C1=C(CC)Nc2ccccc2N=C1NC(=O)c1ccc(OC)c(S(=O)(=O)N2CCCCC2C)c1 (stereo not drawn)	ELG1 repair inh 23µM
CCCCn1c(SCc2ccc(C(=O)OC)o2)nc2cc(S(N)(=O)=O)ccc21	ELG1 repair inh 10µM
CC(C)c1cc(C(=O)N2CCCC(CCC(=O)N3CCN(c4ccccn4)CC3)C2)no1 (stereo not drawn)	ELG1 repair inh 12µM
Cc1ccc(N2C(=O)CC(Sc3ccccc3C(=O)O)C2=O)c([N+](=O)[O-])c1 (stereo not drawn)	PKM2 act inconclusive
O=C(Nc1ccc(-c2csc(Nc3cccc(C(F)(F)F)c3)n2)cc1)c1ccccc1	Rango complex inh inconclusive, ELG1 repair inh 12µM
COCCn1c(-c2ccc(-c3ccccc3Cl)o2)nc2c1c(=O)[nH]c(=O)n2CC(C)C	PKM2 act 28µM, Rango complex inh inconclusive, Rango release inh 6.5µM, ELG1 repair inh inconclusive
Cc1ccc(S(=O)(=O)CCC(=O)OCC(=O)c2cc(C)n(C)c2C)cc1	Rango complex inh inconclusive, Rango release inh inconclusive (no result: PKM2 act)
O=C(CSc1nnc2c(n1)[nH]c1ccc(S(=O)(=O)N3CCOCC3)cc12)Nc1ccc(F)c(F)c1	none
COc1cc(OC)cc(C(=O)NNC(=O)CCC(=O)c2cccs2)c1	Rango complex inh inconclusive
CO/N=C/NC(=O)N1OC[C@@H]2COc3ccc4ccccc4c3[C@@H]21	none
CCc1ccc(NC(=O)Cn2c(=O)n(-c3ccc(OC)cc3)c(=O)c3ccc(C(=O)NCc4ccc(C)cc4)cc32)cc1	none (no result: Tb PFK inh, PKM2 act, Rango complex inh, Rango release inh, ELG1 repair inh)
O=C(c1ccco1)N1CCN(Cc2nc3ccc([N+](=O)[O-])cc3c(=O)n2-c2ccccc2F)CC1	ELG1 repair inh 23µM
Cc1cc(-c2ccccc2)nc(N(C)NC(=O)c2c(F)cccc2F)c1S(C)(=O)=O	PKM2 act inconclusive, ELG1 repair inh 18µM
CCCCC(=O)N(Cc1nc2sc(C)c(C)c2c(=O)[nH]1)C1CCCC1	ELG1 repair inh 20.6µM
Cc1ccc(S(C)(=O)=O)cc1C(=O)Nc1cccc(S(=O)(=O)N2CCCCCC2)c1	ELG1 repair inh 12µM (no result: PKM2 act)
O=[N+]([O-])c1ccccc1S(=O)(=O)Nc1cccc(-c2ccc3nncn3n2)c1	none (no result: PKM2 act)
CC(C)Nc1nc(SC(C)C(=O)Nc2ccccc2)nc(N(C)C)n1 (stereo not drawn)	none
Cc1ccc(OC(C)C(=O)Nc2ccncc2)cc1C (stereo not drawn)	ELG1 repair inh inconclusive
CCN1CCN(C(=O)Cn2ncc3c4ccccc4n(Cc4ccccc4F)c3c2=O)CC1	none (no result: Tb PFK inh, PKM2 act, Rango complex inh, Rango release inh, ELG1 repair inh)
O=S(=O)(c1ccc2ccccc2c1)N1CCCCCC1	ELG1 repair inh inconclusive
COc1ccc(Cl)cc1NC(=S)N1CC(C)OC(C)C1 (stereo not drawn)	none
CC(C)Sc1ncc(Cl)c(C(=O)N(Cc2ccc(N(C)C)cc2)C2CCS(=O)(=O)C2)n1 (stereo not drawn)	none (no result: Tb PFK inh, PKM2 act, Rango complex inh, Rango release inh, ELG1 repair inh)
Cc1ccc2cc(CN(Cc3ccco3)C(=O)NC3CCCCC3)c(=O)[nH]c2c1C	ELG1 repair inh 7.3µM
Cc1ccc(S(=O)(=O)N2CCOC2CNC(=O)C(=O)NCc2ccc(Cl)cc2)cc1 (stereo not drawn)	ELG1 repair inh 23µM
CCOCCCn1c(SCC(=O)NCc2ccco2)nc2c(sc3ccccc32)c1=O	Tb PFK inh inconclusive, ELG1 repair inh 16µM
Cc1nc(NCc2ccco2)c2c(C)c(C)sc2n1	ELG1 repair inh 9.2µM
CCOc1ccccc1NC(=O)c1ccccc1-c1nc(-c2ccccc2OC)no1	ELG1 repair inh 18µM
NS(=O)(=O)c1ccc(CCNc2nc3c(-c4cccc(F)c4)nnn3c3ccccc23)cc1	ELG1 repair inh 2.59µM
Cc1cccc2c(C(=O)N3CCN(c4ccccc4)CC3)cc(-c3ccncc3)nc12	none
CC(C)Cn1c(N)c(C(=O)COC(=O)c2cccn2C)c(=O)n(C)c1=O	ELG1 repair inh 9.2µM (no result: PKM2 act)
Cc1cccc2cc(CN(Cc3cccs3)C(=S)NCC3CCCO3)c(=O)[nH]c12 (stereo not drawn)	ELG1 repair inh 16µM
CC(=O)c1ccc(N2CCN(C(=O)c3ccc4c(=O)n(-c5ccccc5)c(=O)[nH]c4c3)CC2)cc1	ELG1 repair inh 23µM
CC(=O)N/N=C/c1cc(C(C)(C)C)cc(/C=N/NC(C)=O)c1O	Rango complex inh inconclusive, Rango release inh inconclusive, ELG1 repair inh 15µM
COc1ccc(C2c3cc(OC)c(OC)cc3CCN2C(=O)c2ccccc2)cc1OC (stereo not drawn)	ELG1 repair inh 6.51µM
CN(NS(=O)(=O)c1ccc(Cl)cc1)c1nc(C(F)(F)F)nc2ccccc12	ELG1 repair inh 23µM
O=C(Nc1cccc(Cl)c1Cl)c1cc(S(=O)(=O)N2CCC3(CC2)OCCO3)ccc1F	none (no result: Tb PFK inh, PKM2 act, Rango complex inh, Rango release inh, ELG1 repair inh)
CC(C)c1ccc(N=C(N)N=C(N)N)cc1	ELG1 repair inh 21µM
COc1cccc(C2=CC(c3ccc(OC)c(OC)c3)NC(=S)N2)c1 (stereo not drawn)	Rango complex inh inconclusive, Rango release inh 7.3µM, ELG1 repair inh inconclusive
CCC(C(=O)Nc1ccccc1C(=O)OC)n1c(C)c2cnn(-c3ccccc3)c(=O)c2c1C (stereo not drawn)	none (no result: Tb PFK inh, PKM2 act, Rango complex inh, Rango release inh, ELG1 repair inh)
COc1ccc(CCNC(=O)c2ccc3c(c2)CCN3S(C)(=O)=O)cc1OC	none (no result: Tb PFK inh, PKM2 act, Rango complex inh, Rango release inh, ELG1 repair inh)
O=C(Cn1nc(N2CCN(c3ccccc3)CC2)ccc1=O)NCc1cccc(Cl)c1	none (no result: Tb PFK inh, PKM2 act, Rango complex inh, Rango release inh, ELG1 repair inh)
O=C(Cn1c(=O)[nH]c2ccccc2c1=O)N1CCN(Cc2ccc3c(c2)OCO3)CC1	ELG1 repair inh 23µM
O=C(NC1CC(=O)N(c2ccccc2)C1)c1cc2ccccc2o1 (stereo not drawn)	none (no result: Tb PFK inh, PKM2 act, Rango complex inh, Rango release inh, ELG1 repair inh)
COc1cc(Cl)c(C)cc1NS(=O)(=O)c1c(C)nc2sccn2c1=O	none (no result: Tb PFK inh, PKM2 act, Rango complex inh, Rango release inh, ELG1 repair inh)
COc1ccc(OC2C(=O)N(CCc3ccc(OC)c(OC)c3)C2c2ccc3c(c2)OCO3)cc1 (stereo not drawn)	ELG1 repair inh 18µM
O=C1c2ccccc2C(=O)N1CCSC(=S)N1CCOCC1	ELG1 repair inh inconclusive (no result: Tb PGK inh)
COCCOc1ccc(C(F)(F)F)cc1NC(=O)COC(=O)C12CC3CC(CC(O)(C3)C1)C2	none
Cc1cccc(CS(=O)(=O)Cc2ccc(C(=O)NCc3ccccc3)o2)c1	ELG1 repair inh inconclusive (no result: PKM2 act)
O=C(Nc1cccc(-c2cn3c(n2)SCC3)c1)c1ccc(Br)o1	ELG1 repair inh inconclusive
CCOc1ccccc1N1CCN(C(=O)c2ccc(Cl)c(S(=O)(=O)N3CCCCC3)c2)CC1	ELG1 repair inh 23µM (no result: PKM2 act)
